# Structures can show the parent of a compound that is named as a salt.
# Columns and labels:
# Conditions in all cases: treatment time: 24 h
# WPMY1-GM130-SQSTM1 [1] = assay: lowest phenotypically active concentration; higher = less potent
# Outline: (§1)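 Four wells per concentration (0.3, 1, 3 or 9 µM) were treated for 24 h in each of fifteen gene-edited reporter lines from A549, HepG2 and WPMY1 cells, then imaged live. After normalising live-cell features to solvent control wells, deviation was defined as ≥3 of 4 wells lying past the 95th percentile of control Euclidean distances. Reproducibility was defined as a median replicate Pearson correlation above the 95th percentile of non-replicates. Both had to hold for phenotypic activity.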
# A549-CANX-COX4 [2] = assay: phenotypically active (imaging signature differs from DMSO and reproducible) at any of 0.3-9 uM (binary (1 = active, 0 = inactive)); higher = active
# Outline: as §1
# A549-TP53BP1-CLTA [3] = assay: as above
# Outline: as §1
# HepG2-ACTB-RAB5A [4] = assay: as above
# Outline: as §1
# HepG2-CANX-COX4 [5] = assay: as above
# Outline: as §1
# HepG2-GM130-SQSTM1 [6] = assay: as above
# Outline: as §1
# HepG2-TP53BP1-CLTA [7] = assay: as above
# Outline: as §1
# HepG2-TUBA1B-RELA [8] = assay: as above
# Outline: as §1
# WPMY1-ACTB-RAB5A [9] = assay: as above
# Outline: as §1
# WPMY1-CANX-COX4 [10] = assay: as above
# Outline: as §1
# WPMY1-GM130-SQSTM1 [11] = assay: as above
# Outline: as §1
# WPMY1-TP53BP1-CLTA [12] = assay: as above
# Outline: as §1
# WPMY1-TUBA1B-RELA [13] = assay: as above
# Outline: as §1
# A549-CANX-COX4 [14] = assay: lowest phenotypically active concentration; higher = less potent
# Outline: as §1
# A549-TP53BP1-CLTA [15] = assay: as above
# Outline: as §1
# HepG2-ACTB-RAB5A [16] = assay: as above
# Outline: as §1
# HepG2-CANX-COX4 [17] = assay: as above
# Outline: as §1
# HepG2-GM130-SQSTM1 [18] = assay: as above
# Outline: as §1
# HepG2-TP53BP1-CLTA [19] = assay: as above
# Outline: as §1
# HepG2-TUBA1B-RELA [20] = assay: as above
# Outline: as §1
# WPMY1-ACTB-RAB5A [21] = assay: as above
# Outline: as §1
# WPMY1-CANX-COX4 [22] = assay: as above
# Outline: as §1
# WPMY1-TP53BP1-CLTA [23] = assay: as above
# Outline: as §1
# WPMY1-TUBA1B-RELA [24] = assay: as above
# Outline: as §1
Structure (SMILES),lowest phenotypically active concentration (WPMY1-GM130-SQSTM1 [1]),phenotypically active (A549-CANX-COX4 [2]),phenotypically active (A549-TP53BP1-CLTA [3]),phenotypically active (HepG2-ACTB-RAB5A [4]),phenotypically active (HepG2-CANX-COX4 [5]),phenotypically active (HepG2-GM130-SQSTM1 [6]),phenotypically active (HepG2-TP53BP1-CLTA [7]),phenotypically active (HepG2-TUBA1B-RELA [8]),phenotypically active (WPMY1-ACTB-RAB5A [9]),phenotypically active (WPMY1-CANX-COX4 [10]),phenotypically active (WPMY1-GM130-SQSTM1 [11]),phenotypically active (WPMY1-TP53BP1-CLTA [12]),phenotypically active (WPMY1-TUBA1B-RELA [13]),lowest phenotypically active concentration (A549-CANX-COX4 [14]),lowest phenotypically active concentration (A549-TP53BP1-CLTA [15]),lowest phenotypically active concentration (HepG2-ACTB-RAB5A [16]),lowest phenotypically active concentration (HepG2-CANX-COX4 [17]),lowest phenotypically active concentration (HepG2-GM130-SQSTM1 [18]),lowest phenotypically active concentration (HepG2-TP53BP1-CLTA [19]),lowest phenotypically active concentration (HepG2-TUBA1B-RELA [20]),lowest phenotypically active concentration (WPMY1-ACTB-RAB5A [21]),lowest phenotypically active concentration (WPMY1-CANX-COX4 [22]),lowest phenotypically active concentration (WPMY1-TP53BP1-CLTA [23]),lowest phenotypically active concentration (WPMY1-TUBA1B-RELA [24])
CN1CCN(C2=Nc3cc(Cl)ccc3Nc3ccccc32)CC1 [clozapine],9 µM,0 (inactive),0 (inactive),0 (inactive),0 (inactive),0 (inactive),0 (inactive),0 (inactive),0 (inactive),0 (inactive),1 (active),0 (inactive),0 (inactive),–,–,–,–,–,–,–,–,–,–,–
COc1cc2c(NC3CCN(C(C)C)CC3)nc(C3CCCCC3)nc2cc1OCCCN1CCCC1,≤ 0.3 µM,1 (active),1 (active),1 (active),1 (active),1 (active),1 (active),1 (active),1 (active),1 (active),1 (active),1 (active),1 (active),3 µM,3 µM,1 µM,3 µM,1 µM,1 µM,≤ 0.3 µM,1 µM,1 µM,1 µM,1 µM
COc1ccc2c(Oc3ccc(NC(=O)c4c(C)n(CC(C)(C)O)n(-c5ccccc5)c4=O)nc3)ccnc2c1,–,0 (inactive),0 (inactive),0 (inactive),1 (active),1 (active),1 (active),1 (active),0 (inactive),0 (inactive),0 (inactive),0 (inactive),0 (inactive),–,–,–,9 µM,9 µM,9 µM,9 µM,–,–,–,–
CC[C@H](C)[C@H](NC(=O)OCc1ccccc1)C(=O)N[C@@H](CCC(=O)OC(C)(C)C)C(=O)N[C@@H](C)C(=O)N[C@H](C=O)CC(C)C,≤ 0.3 µM,1 (active),1 (active),1 (active),1 (active),1 (active),1 (active),1 (active),1 (active),1 (active),1 (active),1 (active),1 (active),≤ 0.3 µM,≤ 0.3 µM,≤ 0.3 µM,≤ 0.3 µM,≤ 0.3 µM,≤ 0.3 µM,≤ 0.3 µM,≤ 0.3 µM,≤ 0.3 µM,≤ 0.3 µM,≤ 0.3 µM
NCCNS(=O)(=O)c1cccc2cnccc12 [H-9 dihydrochloride],–,0 (inactive),0 (inactive),0 (inactive),0 (inactive),0 (inactive),0 (inactive),0 (inactive),1 (active),0 (inactive),0 (inactive),0 (inactive),0 (inactive),–,–,–,–,–,–,–,9 µM,–,–,–
CCOc1cc(N2CCC(O)CC2)ccc1Nc1ncc2c(n1)N(C)c1ccccc1C(=O)N2C,3 µM,1 (active),1 (active),1 (active),1 (active),1 (active),1 (active),1 (active),1 (active),1 (active),1 (active),1 (active),1 (active),9 µM,9 µM,3 µM,3 µM,3 µM,9 µM,3 µM,3 µM,3 µM,3 µM,9 µM
Nc1cc(C(F)(F)F)c(-c2cc(N3CCOCC3)nc(N3CCOCC3)n2)cn1 [buparlisib],1 µM,1 (active),1 (active),1 (active),1 (active),1 (active),1 (active),1 (active),1 (active),1 (active),1 (active),1 (active),1 (active),1 µM,1 µM,1 µM,1 µM,3 µM,3 µM,3 µM,3 µM,1 µM,3 µM,3 µM
Nc1nc2ccc(OC(F)(F)F)cc2s1 [riluzole],–,0 (inactive),0 (inactive),0 (inactive),0 (inactive),0 (inactive),0 (inactive),0 (inactive),0 (inactive),0 (inactive),0 (inactive),0 (inactive),0 (inactive),–,–,–,–,–,–,–,–,–,–,–

# From the supplement of paper PMC7411054
